Sa ugtP lethal: growth inhibition of ugtP-null S. aureus, primary screen, RN4220 ugtP deletion, OD600. growth inhibition, % (concentration not given with the values). AID 1259309, 2017. 0.54% of 330,000 active. 16 h; in the data active = growth inhibition above about 68%;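 also: plate controls were untreated wells for no effect and antibiotic for full effect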
VHR inh abs: VHR1 phosphatase inhibitors, primary screen, biochemical, absorbance, uHTS; Dual specificity protein phosphatase 3 (Homo sapiens), P51452; inhibition, % at 13.3 µM; AID 1654, 2009; 0.52% of 290,000 active; recombinant VHR phosphatase, pNPP absorbance; in the data active = inhibition above about 50%
Target sequence (P51452 whole entry, looked up): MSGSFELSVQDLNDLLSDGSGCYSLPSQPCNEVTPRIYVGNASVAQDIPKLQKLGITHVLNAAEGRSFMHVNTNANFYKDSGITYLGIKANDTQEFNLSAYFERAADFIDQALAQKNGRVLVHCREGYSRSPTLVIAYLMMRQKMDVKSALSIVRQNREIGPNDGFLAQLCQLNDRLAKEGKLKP
PfHsp40 rescue: rescue of yeast from PfHsp40 toxicity, primary screen, S. cerevisiae, ATP luminescence. 0.68% of 340,000 active. growth rescue, % at 12.5 µM. S. cerevisiae expressing PfHsp40, growth rescue; in the data active = growth rescue above about 28%, passing the limit was not always enough; inconclusive = no clear call, values can overlap the other calls;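 also: yeast W303a lacking pdr1 and pdr3 grown in galactose medium; growth measured after three days at 30 °C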
PrPC surface inh: inhibitors of human cell surface prion protein PrPC, primary screen, cell-based, TR-FRET; inhibition, % at 13.8 µM; TR-FRET read-out; 0.43% of 370,000 active; in the data active = inhibition above about 24%; also: 0% = median of the test wells and 100% = reference compound wells
Sa RN4220 lethal: growth inhibition of S. aureus RN4220, primary screen, OD600; inhibition, % (test concentration not listed); 16 h; AID 1259311, 2017; 0.33% of 330,000 active; in the data active = inhibition above about 85%;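 also: plate controls were untreated cells for no effect and reference antibiotic for full effect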
The depositor's hits bear a star; ? = inconclusive; . = not tested or not shown. This is a sample that favours compounds with a hit; in the whole collection about 1.8% have one here.

SMILES	Sa ugtP lethal	VHR inh abs	PfHsp40 rescue	PrPC surface inh	Sa RN4220 lethal
C/C(CC(=O)NCc1ccco1)=N\NC(=O)c1ccc(Cl)cc1Cl	.	52.0*	0.7	5.8	.
CC(=NNC(=O)c1ccccc1)c1ccc(N2CCCCC2)cc1	-0.5	.	.	.	6.6
O=c1c2ccccc2nc(-c2ccc([N+](=O)[O-])cc2)n1O	-5.1	4.2	30.4*	-6.1	13.3
Oc1ccc(C=NN2CCN(C3c4ccccc4-c4ccccc43)CC2)cc1	5.6	.	.	.	-3.1
O=C(N/N=C/c1ccc(F)cc1)c1sccc1OCc1ccc(F)cc1	.	6.2	1.6	0.0	.
Cc1cc2c(cc1C)C(=O)C(Br)=C(N)C2=O	12.8	.	-1.0	-6.9	38.0
Cc1ccc(OCCOc2ccc(Br)cc2C=NNC(N)=O)cc1	0.8	.	.	.	-1.1
CCN1C(=O)N[C@@H](c2ccccc2)[C@@H](C(=O)OC)[C@H]1C	.	.	33.4*	1.9	.
Cc1ccc(-c2c(C(=O)NN=Cc3sccc3C)nnn2-c2nonc2N)cc1	83.9	.	.	.	94.0*
O=C1c2ccccc2C(O)(c2ccccc2)N1c1ccc([N+](=O)[O-])cc1Cl (centres undefined)	-4.5	.	204.5*	-4.1	4.2
O=C(NN=Cc1c(Cl)cccc1Cl)c1ccccc1F	4.0	.	.	.	15.0
Cn1c(=O)[nH]c(=O)c2c1nc(SCC(N)=O)n2Cc1cccc(Br)c1	7.8	52.0*	-1.3	-3.0	0.2
CCOc1cc(NCc2ccccc2)c2ncn(C(C)C)c2c1	2.9	.	6.6	-0.7	10.2
COc1ccc2c(c1)OC[C@H]1[C@H]2N2C(=O)c3cc(C)ccc3NC(=O)[C@@]2(C)[C@H]1c1ccccc1	.	.	297.4*	.	.
CC1CCC(C(C)C)C(OC(=O)Cn2c(-c3ccc(F)cc3)[n+](C)c3ccccc32)C1 (centres undefined)	100.2*	28.2	0.9	11.6	96.9*
COc1ccc(NC(=O)c2nnn(CC(=O)Nc3ccc4c(c3)OCO4)c2N)cc1OC	0.0	-17.2	-0.3	-3.7	3.4
CN(Cc1ccccc1)C(=O)CN1CCCC1=O	-3.5	27.6	-0.8	-6.0	0.2
CC1=CC(C)[C@H](C=Nn2c(=O)[nH]c3c([nH]c4ccc(Br)cc43)c2=O)C(C)C1 (some centres undefined)	66.2*	.	.	.	100.0
O=C(Nc1cccc(C(F)(F)F)c1)c1cccnc1N1CCN(c2ccccc2)CC1	92.1*	24.3	-0.2	2.3	-9.7
CC(C)COc1ccc(CNC(=S)NCc2ccccc2)cc1	-14.1	23.5	51.4*	-1.1	-2.3
COC(=O)C(O)(c1ccc(NC(=O)Oc2ccccc2)cc1)C(F)(F)F (centres undefined)	3.4	-6.9	2.7	-1.8	6.2
COc1ccc2c(c1)CCC1C2CC[C@]2(C)C(C(C)=O)CC12 (some centres undefined)	48.7	.	.	.	3.7
CCOc1ccc(C(=O)Nc2ccc(Cc3ccncc3)cc2)cc1Br	-14.5	8.2	59.7*	-1.4	-8.4
Cc1csc2nc(O)c(C(=O)NCCCc3ccccc3)c(=O)n12	17.7	.	288.8*	1.5	7.4
O=C(CCN1C(=O)/C(=C/c2ccccc2Cl)SC1=S)NC1=NCCS1	86.7*	20.7	-1.5	-0.6	3.2
SMILES	Sa ugtP lethal	VHR inh abs	PfHsp40 rescue	PrPC surface inh	Sa RN4220 lethal
COc1ccc(C=NNc2ncc(Br)cn2)c(OC)c1	5.1	.	.	.	5.2
O=S1(=O)C2CC3C=C[C@@]2(CN1Cc1cccc(F)c1)O3 (some centres undefined)	-1.6	.	.	.	5.7
CCCNC(=O)N1C2CCC1C(C(=O)OC)=C(c1ccc(OC(F)(F)F)cc1)C2 (centres undefined)	-11.0	.	.	.	-6.4
O=C(Nc1cccc(Cl)c1)c1cccc(Oc2ccc([N+](=O)[O-])cc2Cl)c1	-21.7	7.8	-0.8	10.9	-12.0
CCn1c(SCC(=O)Nc2ccc(NC(C)=O)cc2)nc2c([nH]c3ccccc32)c1=O	-9.8	4.4	40.8*	-0.1	1.7
CC(=O)c1cccc(OCc2cc(C(=O)N(C)Cc3cnccn3)no2)c1	-0.7	50.2*	-0.2	-0.4	3.2
CC(C)COc1ccc(S(=O)(=O)n2cc(F)c(=O)[nH]c2=O)cc1	8.6	34.0	35.7*	7.2	19.5
Cc1cc(C(=O)NN=Cc2cccc([N+](=O)[O-])c2O)n[nH]1	4.3	.	.	.	15.5
O=C(O)C/C(=C\c1cccc(NC(=O)c2ccccc2Cl)c1)c1nc2ccccc2s1	3.7	-3.9	28.0*	-8.4	8.6
CCN(CC)c1ccc(/C=N/NC(=O)c2c(Cl)cnn2C)c(O)c1	.	-3.9	546.1*	16.2	.
C[C@@]12C(=O)Nc3ccc(Br)cc3C(=O)N1C1c3cc(Br)ccc3OCC1C2c1ccccc1 (some centres undefined)	-9.2	.	.	.	-12.5
CN(C)S(=O)(=O)c1cccc(NC(=S)NNC(=O)c2cc3ccccc3cc2O)c1	.	.	219.5*	-2.9	.
Cc1noc(C)c1NC(=O)N(C)CC1Oc2c(NC(=O)Nc3ccc4c(c3)OCO4)cccc2C(=O)N(C(C)CO)CC1C (centres undefined)	3.2	.	.	.	1.2
CCn1nnnc1NCc1ccc(SC)cc1	14.4	15.4	38.6*	7.2	4.3
Cc1ccc2nc(N3C(=O)CNC3=S)sc2c1	-0.1	10.1	1.9	16.7	3.9
COc1ccc(-c2cc(-c3nc4ccccn4c3NCc3ccccc3)ccc2OC)cc1	.	.	1.1	85.3*	.
O=P(Nc1cccnc1)(Oc1ccccc1Cl)Oc1ccccc1Cl	-30.4	8.5	411.4*	3.6	8.5
CCCCC(CC)COC1(c2ccccc2)OC(=O)c2ccccc21 (centres undefined)	85.9*	10.4	0.9	2.2	-4.3
CCN(CC)c1nc(-c2ccccn2)nc(-c2ccccc2)c1C#N	-5.6	5.5	71.4*	3.1	0.6
CCOC(=O)/C(=C/C=C1\Sc2cc(C)c(C)cc2N1CC)C(C)=O	7.7	6.5	0.6	-5.4	12.9
Cc1ccc(Oc2ccc(NC(=O)CSc3n[nH]c(N)n3)cc2)cc1	91.5*	8.2	-1.0	3.6	0.7
COC(=O)c1ccccc1NC(=O)N1c2ccccc2Sc2ccccc21	94.2*	-1.0	-0.6	-9.9	-7.7
c1ccc2c(c1)CCN(c1ncnc3c1[nH]c1ccccc13)C2	-16.0	5.6	2.0	19.9	3.0
CC(=NNC(=O)COc1ccc2ccccc2c1)c1cccs1	-12.3	.	.	.	3.4
Cc1c(C=NNC(=O)c2cc(Br)ccc2O)c(=O)n(C)c(=O)n1C	10.9	.	.	.	9.9
COc1cc(/C=N/NC(=O)c2cc(-c3cccn3C)n[nH]2)cc(OC)c1OC	.	27.7	0.5	-1.0	.
O=c1[nH]c(=O)c2nnc(NN=Cc3ccc(O)cc3)nc2[nH]1	7.0	.	.	.	-1.8

Compound activity: PubChem BioAssay, several laboratories
